The values below come from PubChem BioAssay AID1159524 (National Center for Advancing Translational Sciences (NCATS), 2015).

The campaign covered roughly 410,000 compounds. About 5,100 (1.2%) were called active. Roughly 8% stayed inconclusive and do not appear here. The sample as a whole holds a higher share of actives than the screen did. Unmarked numbers belong to inactive results. Calls come from the whole dose curve; tested in HEK293T cells.
% is set by controls: 0 for no effect and ±100 for the full control effect; potency is the fitted concentration of half-maximal effect.

This assay is described as follows: High Throughput Screening for Foot and Mouth Disease Virus Antivirals. Note: read-out not given here; nearly all actives have a fitted effect of over 45% in size. As to conditions: FMDV antiviral cell-based qHTS; series mostly up to 57.9 µM; activity change, negative = inhibition: at the top concentration.
Consider `Cc1ccc(S(=O)(=O)c2nc(-c3ccco3)oc2SCC(=O)Nc2ccc(F)cc2)cc1`, for which the “activity change, negative = inhibition” value was 15.1%.
Still for that read-out and setting: the value for `Cc1ccc(C(=O)Nc2nc(-c3ccccc3)ns2)cc1` was 32.2%.
On to `CCCC(=O)Nc1ccc(C(=O)N/N=C/c2ccc[nH]2)cc1`, for which the Potency is 28.2 µM (active).
For the compound `CCS(=O)(=O)N1CCCC(C(=O)NCCCN(C)Cc2ccccc2)C1` (configuration not stated), the Potency entry is “inactive”.
For the compound `CN1C(=O)c2ccc(NC(=O)c3c(F)c(F)c(F)c(F)c3F)cc2C1=O`, the “activity change, negative = inhibition” value is -29.8%.
Regarding `CCn1c2ccccc2c2cc(NC(=O)COc3ccc(C)cc3C)ccc21`, the “activity change, negative = inhibition” value is -14.4%.
With `CCOC(=O)c1cc2cc(-c3c(C(=O)OCC)oc4cc(O)cc(O)c4c3=O)ccc2o1`, the Potency was 31.6 µM (active).
Turning to `COc1ccccc1N1CCN(C(=O)c2ccc(Cl)c(S(=O)(=O)N3CCCC3)c2)CC1`, the Potency was 20 µM (active).
For `CC1O[C@@H](Oc2c(-c3ccc(O)c(O)c3)oc3cc(O)cc(O)c3c2=O)C(O)C(O)C1O` (some centres not stated), the “activity change, negative = inhibition” value was -2.06%.
As for `CCOC(=O)c1cc2c(=O)n3ccccc3nc2n(CCCOC)c1=NC(=O)C(C)(C)Oc1ccc(Cl)cc1`, the “activity change, negative = inhibition” value is 0%.
`C=CC(=O)c1ccc2ccccc2c1`: the “activity change, negative = inhibition” value was -9.61%.
As for `C=C(C)C1CC=C(CO)CC1` (configuration not stated), the “activity change, negative = inhibition” value was -0.494%.
Still for that read-out and setting: the value for `CC(N)(C(=O)O)c1ccc(-c2nn[nH]n2)cc1` (configuration not stated) was -9.72%.
The same measure, in the same setting: the value for `Cc1cccc(N2CCN(C(=O)c3cnc(N4CCCC4)nc3C)CC2)c1C` was -25.6%.
Turning to `COc1ccc(NC(=O)C2=CC(c3ccc(OC)c(OC)c3)=NS(=O)(=O)N2C)cc1`, the Potency was 31.6 µM (active).
On to `CC(C)CCn1c(CN(C)Cc2ccccc2)nc2c1c(=O)n(C)c(=O)n2C`, for which the Potency was 39.8 µM (active).
On to `Cc1ncc2c(c1CNS(=O)(=O)N(C)C)CCN(C(=O)c1ccccc1F)C2`, for which the “activity change, negative = inhibition” value was -10.2%.
Take `Cc1cccc(N2CCC(NCc3c(C(=O)N4CCCCC4)nc4c(C)cccn34)CC2)c1`: the “activity change, negative = inhibition” value was -28.4%.
Regarding `O=C(O)CCc1cccnc1`, the “activity change, negative = inhibition” value was -16.2%.
Same read-out and setting: the value for `O=C(c1ccco1)N1CCC[C@@]2(CCN(c3ccccc3)C2)C1` was -15.5%.
The same measure, in the same setting: the same measure for `COc1cccc(C(=O)NC(=O)Nc2nc(C)cc(C(F)(F)F)n2)c1`: -4.85%.
As for `Cc1cccn2c(=O)c(C(=O)NC(C)c3ccccc3)cnc12` (configuration not stated), the “activity change, negative = inhibition” value is -0.0366%.
Consider `COc1ccc(-c2cn3nc(N4CCCC(C(=O)NCCCOC(C)C)C4)sc3n2)cc1` (configuration not stated), for which the “activity change, negative = inhibition” value is -20.5%.
Still for that read-out and setting: the same measure for `CS(=O)(=O)N1CCC[C@@]2(CCN(c3ccncc3)C2)C1`: 5.48%.
`CC(C)OCCCNc1ncnc2c1[nH]c1ccc(F)cc12`: the Potency was 39.8 µM (active).
Regarding `O=C(CSc1ccccc1F)NC1CCS(=O)(=O)C1` (configuration not stated), the “activity change, negative = inhibition” value is 2.56%.
For the compound `Cc1cccc(CNc2cc(-c3ccccc3Cl)ncn2)c1`, the “activity change, negative = inhibition” value is -5.63%.
`CCCCC(=O)N(C)c1c(CC)nc2c(OCc3ccc(Cl)cc3Cl)cccn12`: the “activity change, negative = inhibition” value was -24.1%.
The same measure, in the same setting: the same measure for `COc1ccc(C)cc1N1C(=O)[C@@H]2C[C@H]1CN2Cc1cccc(OC)c1O`: -3.08%; for `O=C(Nc1ccc2nc(SCCOc3ccccc3Cl)sc2c1)c1ccco1`: -20.6%.
The same measure, in the same setting: the value for `CC(=O)Nc1ccc(S(=O)(=O)N2CCN(c3ccc([N+](=O)[O-])c(NCCN4CCOCC4)c3)CC2)cc1` was -4.77%; that for `Cc1ccc(NC(=O)CN2c3ccccc3S(=O)(=O)c3ccccc32)cc1F` was -15.4%; that for `O=C(CNC(=O)c1ccc(Br)o1)NCC1CCCO1` (configuration not stated) was -17%.
Regarding `Cc1csc(-c2coc3cc(O[C@@H]4O[C@H](CO)[C@@H](O)[C@@H](O)[C@H]4O)ccc3c2=O)n1`, the “activity change, negative = inhibition” value is 16%.
Consider `CS(=O)(=O)N1CCC2(CCN(c3ccncc3)CC2)CC1`, for which the “activity change, negative = inhibition” value was -17.3%.
Take `COCCn1c(=O)c(-c2cc(F)cc(F)c2)nc2cnc(N3CCNCC3)nc21`: the “activity change, negative = inhibition” value was 0.569%.
On the same count and under the same terms, the same measure for `Cc1nc2cnc(N3CCN(C)CC3)nc2n(C[C@H]2CCCO2)c1=O`: -18.4%; for `COc1ccc(N(Cc2ccc(N(C)C)cc2)C(=O)c2ccc(S(C)(=O)=O)cc2)cc1`: -1.95%.
As to `CC(C)c1cc(C(=O)N2CCOc3ccc(CN4CCC(Oc5cccnc5)CC4)cc3C2)n[nH]1`, the “activity change, negative = inhibition” value is -8.01%.
On the same count and under the same terms, the same measure for `CCOc1ccc(NC(=O)CC2C(=O)N(c3cccc(OC)c3)C(=O)N2C2CCCCC2)cc1` (configuration not stated): -13.3%; for `COc1cccc(-c2nc(Nc3ccncc3)c3ccccc3n2)c1`: -29.5%.
In the case of `C/C(CCc1ccccc1)=N\NC(=O)c1ccc(CN2CCOCC2)cc1`, the “activity change, negative = inhibition” value was 4.23%.
Same read-out and setting: the same measure for `Cc1[nH]c2c(C(=O)NCC3Cc4cccc(-c5cccnc5)c4O3)cccc2c1C` (configuration not stated): 12.1%.
Take `Cc1ccc(C)c(N2CCN(C(=O)CCCCCn3c(=S)[nH]c4ccc(N5CCOCC5)cc4c3=O)CC2)c1`: the Potency is 3.16 µM (active).
`CC(C)c1ccc(NC(=O)c2cc(S(=O)(=O)N3CCc4ccccc4C3)ccc2F)cc1`: the “activity change, negative = inhibition” value is 1.11%.
On the same count and under the same terms, the value for `COc1cc(C)c(CN2CCc3nnc(C(C)NC(=O)c4cccnc4)n3CC2)cc1C` (configuration not stated) was -1.27%.
On to `O=C(OC12CC3CC(CC(C3)C1)C2)c1ccc(NCc2cc(O)ccc2O)cc1`, for which the Potency is 12.6 µM (active).
Still for that read-out and setting: the value for `CC(C)CNc1ncnc2c1cnn2Cc1ccc(Cl)cc1` was “inactive”.
Turning to `O=C(O)CCn1c(O)c(C=C2N=c3ccccc3=N2)sc1=S`, the Potency was 10 µM (active).
As to `O=C(c1ccco1)N(Cc1nc2ccccc2c(=O)[nH]1)C1CCCC1`, the “activity change, negative = inhibition” value was -1.37%.
With `Cn1c(=O)c2c(nc(SCC(=O)Nc3ccc(F)cc3)n2Cc2ccccc2)n(C)c1=O`, the “activity change, negative = inhibition” value was 0%.
Take `COc1ccc(CCNc2nc3ccc(C)cc3n3cnnc23)cc1OC`: the “activity change, negative = inhibition” value was -23.1%.
Still for that read-out and setting: the value for `Cn1c(=O)c2c(nc(Br)n2CCSc2nc3ccccc3o2)n(C)c1=O` was -16.2%; that for `Cc1cnc(CNc2cc(-c3c(C)noc3C)ncn2)cn1` was 3.33%.
In the case of `CCc1nc(C)cn1S(=O)(=O)c1cc([N+](=O)[O-])ccc1Cl`, the Potency is 20 µM (active).
For the compound `CC1Oc2ccccc2N(Cc2cccnc2)C1=O` (configuration not stated), the “activity change, negative = inhibition” value was 6.82%.
As for `CCCSc1ncc(Cl)c(C(=O)Nc2c(C(=O)Nc3ccccc3)oc3ccccc23)n1`, the “activity change, negative = inhibition” value is -12.2%.
Still for that read-out and setting: the value for `CCC(C)NC(=O)Cn1c(=O)n(-c2ccc(Cl)cc2)c(=O)c2c3c(sc21)CCCC3` (configuration not stated) was -21.7%.
Still for that read-out and setting: the value for `COc1ccc(N)cc1NC(=O)CN1CCOCC1` was -12.5%; that for `CCOC(=O)C1CCN(C(=O)Nc2cccc(OC)c2)CC1` was 20%; that for `CC(C)Nc1ncnc2c1ncn2[C@H]1CN(Cc2ccncc2)C[C@@H](CO)O1` was -18.6%.
Regarding `Cc1sc2ncnc(N3CCC(C(=O)NNC(=O)c4ccc(F)cc4)CC3)c2c1C`, the Potency was 20 µM (active).
As to `CC(C)OC(=O)c1ccc(NCc2cc(O)ccc2O)cc1Cl`, the Potency was 8.91 µM (active).
As for `COc1ccccc1CNc1nc(-c2c(C)noc2C)nc2ccccc12`, the “activity change, negative = inhibition” value is -10.6%.
Same read-out and setting: the value for `Cc1nnc(SCCCCSc2nnc(C)c(=O)[nH]2)[nH]c1=O` was -7.02%; that for `O=C(Nc1cccc(F)c1)N1CC[C@@]2(CCCN(C(=O)Oc3ccccc3)C2)C1` was -16.4%; that for `CC(C)NC(=O)N1CCCC2(CCN(C(=O)c3cccn3C)CC2)C1` was 1.59%.
Regarding `COc1ccc(C(=O)Nc2ccccc2C(=O)N/N=C/c2ccc(O)c(OC)c2)cc1`, the Potency was 3.98 µM (active).
For `CS(=O)(=O)N1CCC2(CC1)CN(Cc1cc(C(F)(F)F)cc(C(F)(F)F)c1)C2`, the “activity change, negative = inhibition” value was -10.7%.
Same read-out and setting: the value for `O=c1c(-c2ccc(F)cc2)nc2cnc(N3CCOCC3)nc2n1-c1ccccc1` was -17.7%; that for `CCNc1ncc2ncc(=O)n(Cc3cccc(OC)c3)c2n1` was -19.5%.
Same read-out and setting: the value for `C=C1C([C@@]2(C)C(OC(C)=O)CC(=O)O[C@@](C)(COC(C)=O)C2CC(=O)OC)C(OC=O)C(OC(=O)C(O)C(C)CC)[C@]2(C)C(c3ccoc3)CC(=O)C12O` (some centres not stated) was -18.7%.
Consider `O=C(c1ccccc1)N1CCN(c2cc(-c3ccccc3)nc3cc(-c4cccc(Cl)c4)nn23)CC1`, for which the Potency was 25.1 µM (active).
`CC(=O)c1c(C)[nH]c(C(=O)COC(=O)c2cccc(S(=O)(=O)N(C)c3ccccc3)c2)c1C`: the Potency was 11.2 µM (active).
As to `Cc1ccc2oc(C(=O)Nc3ccc(S(=O)(=O)N4CCCCCC4)cc3)cc(=O)c2c1`, the “activity change, negative = inhibition” value was -6.89%.
Same read-out and setting: the same measure for `CC(C)CCn1c(=O)c2c(nc3n2CCCN3Cc2ccccc2)n(C)c1=O`: -24.9%; for `CN(C)C(=O)[C@@H]1C[C@@H](Sc2nc3ccccc3[nH]2)CN1Cc1ccc(Cl)cc1`: 39.8%.
Still for that read-out and setting: the same measure for `COCCCNC(=O)c1ccc(NC(=O)c2nsc3ccccc23)cc1`: 22.2%.
For the compound `COC(=O)C(c1ccccc1)N1CCCCCC1` (configuration not stated), the “activity change, negative = inhibition” value was -7.95%.
Still for that read-out and setting: the value for `O=C(c1cnccn1)N1CCC2(CCN(Cc3cc(C(F)(F)F)cc(C(F)(F)F)c3)CC2)CC1` was -16.3%; that for `Cc1csc2nc(COC(=O)c3ccccc3NC(=O)c3ccccc3Cl)cc(=O)n12` was -8.02%; that for `Cc1ccc(C(=O)COC(=O)CCCC(=O)NC2CCCCC2)cc1[N+](=O)[O-]` was 0.0132%.
The same measure, in the same setting: the value for `Cc1ccc(OCCSc2nc3ccc(NC(=O)COc4ccc(C)cc4)cc3s2)cc1` was -5.33%.
On the same count and under the same terms, the value for `Cc1ccc(-c2nn(CCC(=O)Nc3ccc(Cl)c(Cl)c3)c(=O)c3ccccc23)cc1` was 1.63%.
Consider `CCOc1ccc(NS(=O)(=O)c2ccc(C(=O)NCC3CCCO3)cc2)cc1` (configuration not stated), for which the “activity change, negative = inhibition” value is -20.1%.
Still for that read-out and setting: the same measure for `O=C(Cn1nnc(-c2ccccc2)n1)NC(=O)NC1CCCC1`: -9.99%; for `CCn1cc(C(=O)NCc2ccccc2)c(=O)c2cc(S(=O)(=O)N3CCCCC3)ccc21`: -15.6%.
In the case of `CC(=O)c1cc(CN2CCC(C(=O)Nc3cccc(-c4cscn4)c3)CC2)cs1`, the Potency is 20 µM (active).
`CCOC(=O)c1[nH]c(C)c(CCC(=O)N2CCN(c3ccccc3)CC2)c1C`: the “activity change, negative = inhibition” value is -19.3%.
As to `CC(=O)Nc1ccc(S(=O)(=O)N2CCN(CCCOc3cc(C)ccc3C)CC2)cc1`, the Potency is 31.6 µM (active).
Same read-out and setting: the value for `Cc1ccc2nc(NC(=O)C3CCN(S(=O)(=O)c4ccc5c(c4)oc(=O)n5C)CC3)sc2c1` was 12.6 µM (active).
Turning to `COc1ccc(Cc2nc3ccc(C(=O)NCc4ccccc4C)cc3o2)cc1`, the “activity change, negative = inhibition” value is -13.5%.
The same measure, in the same setting: the value for `O=C(O)CC(SCC(=O)Nc1ccc(Br)cc1)C(=O)O` (configuration not stated) was -8.01%; that for `CCCCNC(=O)CN1C(=O)NC(Cc2ccccc2)(Cc2ccccc2)C1=O` was 20.1%; that for `CCc1nn(CCCC(=O)NCc2ccccc2OC)c(=O)c2cc3occc3n12` was -17.4%.
For `Cc1nc2cnc(Nc3ccccc3)nc2n(Cc2ccc(F)cc2)c1=O`, the “activity change, negative = inhibition” value is -2.58%.
In the case of `COc1ccccc1N1CCN(c2ncnc3onc(-c4cccc(Cl)c4)c23)CC1`, the “activity change, negative = inhibition” value is -0.743%.
The same measure, in the same setting: the value for `CCc1nc(-c2cc(S(=O)(=O)N3CCN(c4ccc(OC)cc4)CC3)ccc2OC)no1` was 2.16%.
`CCCNS(=O)(=O)c1ccc(CCC(=O)N2CCCC2)cc1`: the “activity change, negative = inhibition” value is 11.1%.
Still for that read-out and setting: the same measure for `Cc1csc(NC(=O)C2CCN(S(=O)(=O)c3ccccc3)CC2)n1`: -12.9%.
Consider `CC1(C)CCSC(/C=C/c2ccccc2)=N1`, for which the Potency was 14.1 µM (active).
In the case of `Cn1cccc1C(=O)N1CCC[C@@]2(CCN(Cc3nccs3)C2)C1`, the “activity change, negative = inhibition” value is -10.5%.
